High-throughput results as filed in PubChem.
Hits are enriched below; roughly 4.5% of the tested compounds scored in any of these assays.
697 NFkB inh = lowers PMA/ionomycin-induced NF-kB signal in 697 B cells | 697 B-cell NF-kB luciferase reporter, 16 h | inhibition, % at 4 µM | actives 0.33% (n = 330,000); in the data active = inhibition above about 35%
Jurkat NFkB inh = inhibitors of the PMA/ionomycin-induced NF-kB reporter in Jurkat cells; AID 435003; actives 0.53% (n = 330,000); inhibition, % at 4 µM; PMA/ionomycin-induced NF-kB luciferase reporter, luminescence; in the data active = inhibition above about 50%
Gli-Sufu block = blocks Gli-Sufu signaling in a luciferase reporter; actives 0.74% (n = 340,000); Sufu-KO-LIGHT fibroblasts, Gli luciferase reporter luminescence; AID 588413; inhibition, % at 5 µM;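 active = inhibition above about 55%, limit read from the data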;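 also: 0% = DMSO-treated cells and 100% = wells with medium but no cells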
Mdm2-MdmX inh = inhibitors of human Mdm2/MdmX interaction; O15151+Q00987; SaOS-2 split-luciferase Mdm2/MdmX complementation, luminescence; inhibition, % at 8 µM; actives 3% (n = 330,000); AID 485346;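 active = inhibition of at least 50% at 8 µM in the primary screen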
Target sequence (O15151 whole entry, looked up): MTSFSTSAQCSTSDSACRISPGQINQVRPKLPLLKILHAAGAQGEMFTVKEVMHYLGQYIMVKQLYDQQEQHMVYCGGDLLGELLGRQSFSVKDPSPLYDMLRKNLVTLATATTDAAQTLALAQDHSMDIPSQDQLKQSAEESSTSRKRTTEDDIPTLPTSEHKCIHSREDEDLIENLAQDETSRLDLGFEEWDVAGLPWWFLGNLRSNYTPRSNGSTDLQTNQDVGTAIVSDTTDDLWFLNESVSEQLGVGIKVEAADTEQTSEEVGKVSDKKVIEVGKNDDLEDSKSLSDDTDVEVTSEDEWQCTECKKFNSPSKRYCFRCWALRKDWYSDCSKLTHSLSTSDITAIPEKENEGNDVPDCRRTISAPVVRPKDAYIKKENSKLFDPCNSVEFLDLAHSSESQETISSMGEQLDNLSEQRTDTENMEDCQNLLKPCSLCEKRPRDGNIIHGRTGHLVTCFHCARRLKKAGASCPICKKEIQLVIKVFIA
Target sequence (Q00987 whole entry, looked up): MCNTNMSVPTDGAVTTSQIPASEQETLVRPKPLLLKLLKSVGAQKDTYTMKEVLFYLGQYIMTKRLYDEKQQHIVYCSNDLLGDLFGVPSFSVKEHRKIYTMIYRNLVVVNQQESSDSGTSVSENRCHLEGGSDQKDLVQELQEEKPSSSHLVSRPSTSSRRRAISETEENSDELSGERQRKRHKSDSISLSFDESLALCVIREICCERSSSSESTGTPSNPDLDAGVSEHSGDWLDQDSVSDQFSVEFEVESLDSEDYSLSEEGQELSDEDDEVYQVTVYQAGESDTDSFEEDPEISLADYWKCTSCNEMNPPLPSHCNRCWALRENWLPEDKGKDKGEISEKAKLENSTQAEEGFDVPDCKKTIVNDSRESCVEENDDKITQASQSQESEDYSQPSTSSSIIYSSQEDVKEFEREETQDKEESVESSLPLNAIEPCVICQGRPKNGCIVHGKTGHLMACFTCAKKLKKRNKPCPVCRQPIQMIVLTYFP
CSC inhib = blocks cancer stem cells | inhibition, % at 7.5 µM | cancer stem cell-like cells viability, luminescence | actives 1.1% (n = 300,000); in the data active = inhibition above about 75%; inconclusive = no clear call, values can overlap the other calls; tested in HMLE shEcad cells
Beta apoptosis = beta cell apoptosis inhibition. actives 0.8% (n = 300,000). AID 435005. protection from apoptosis, % (concentration not given with the values). INS-1E cytokine-induced death, ATP luminescence, 48 h; percent of positive-control rescue, neutral wells zero;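 active = Every replicate reaches about 75%, or at least half do and their mean reaches it too, limit read from the data; inconclusive = At least half of replicates reach the limit but their mean does not; inactive = Under half of replicates reach the limit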;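 also: 0% = cytokine-treated negative control wells and 100% = positive control rescue; higher means more ATP so stronger rescue from cytokine killing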
Mdm2-MdmX conf = confirmation of human Mdm2/MdmX interaction inhibitors. shares compounds with Mdm2-MdmX inh. Mdm2-MdmX binding, luminescent assay. inhibition, % at 8 µM. actives 55% (n = 10,000). AID 489028; in the data active = inhibition above about 40%
FLuc counter = inhibits full-length luciferase, flagging false Mdm2/MdmX hits. shares compounds with Mdm2-MdmX inh. SaOS-2 full-length luciferase counterscreen, luminescence. inhibition, % at 8 µM. actives 77% (n = 6,200);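 active = mean inhibition at 8 µM reaching about 37%, which flags the compound as non-specific, limit read from the data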;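 also: p53-null SaOS-2 cells with luciferase driven by a doxycycline-inducible promoter; compound on cells about two nights before reading with doxycycline added after day one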
Starred values were filed as active, the others as inactive; ? = inconclusive; . = not tested or not shown.

SMILES | 697 NFkB inh | Jurkat NFkB inh | Gli-Sufu block | Mdm2-MdmX inh | CSC inhib | Beta apoptosis | Mdm2-MdmX conf | others
CCOc1ccc2[nH]c(=O)c(CN(CCN3CCCC3)C(=S)Nc3ccccc3OCC)cc2c1 | -3.6 | 4.1 | 25.9 | 100.3* | -15.5 | -3.2 | 16.6
O=C(O)C1C2CC(C(Br)C2Br)C1C(=O)O (stereo not drawn) | . | . | -0.1 | . | . | . | .
Cc1cc(Cl)ccc1OCC(=O)OCC(=O)N1CCC(C(N)=O)CC1 | 9.9 | 1.4 | 10.1 | -23.7 | -14.4 | -6.0 | .
CCOc1ccccc1N1CCN(C(=O)C2=CC=CN3CCS(=O)(=O)N=C23)CC1 | 10.1 | -7.1 | . | -7.7 | -17.4 | 0.8 | .
N#C/C(=N\Nc1ccc(Cl)c(Cl)c1)C(=O)C1CC1 | -156.4 | -25.7 | 25.5 | 58.4* | 70.2 | 52.1 | 72.4* | FLuc counter=46.8*
O=C(Nc1ccccc1)c1nc[nH]c1C(=O)NCCNC(=O)c1[nH]cnc1C(=O)Nc1ccccc1 | 24.1 | 12.7 | 1.1 | 47.3 | 13.8 | 1.9 | .
COc1cccc(C2N=C(c3ccccc3C)NO2)c1OC (stereo not drawn) | -45.6 | -37.3 | -35.4 | -47.5 | -2.3 | -1.3 | .
CCOC(CNC(=O)c1cc2c(=O)n(CC)c3ccccc3c2s1)OCC | 15.9 | 8.1 | 10.6 | 9.9 | 4.5 | 1.9 | .
Cc1ccc(NC(=O)c2cc(N3CCOCC3)nc3ccccc23)cc1 | -6.4 | 5.5 | 5.6 | 54.8* | 21.6 | -3.0 | 33.6 | FLuc counter=45.5*
CC(=O)N/C(=N\c1nc(C)cc(C)n1)Nc1ccc2ccccc2c1 | -61.9 | 22.1 | 16.8 | 73.8* | 8.2 | 32.6 | 71.9* | FLuc counter=62.0*
CC(=O)c1ccc(N2CCN(c3ccc4cc(S(=O)(=O)N5CCC(C)CC5)ccc4n3)CC2)cc1 | -42.6 | 24.5 | 17.2 | 61.4* | . | 22.8 | -2.1
COc1ccc(C(=O)NC(=O)COC(=O)C2CC2C)cc1 (stereo not drawn) | 1.2 | -2.9 | 6.3 | 5.8 | -2.6 | -7.4 | .
CCOC(=O)C1CCCN(C(=O)c2cc(S(=O)(=O)N(C)C)ccc2N2CCCC2)C1 (stereo not drawn) | -30.2 | -17.7 | 4.2 | -2.8 | -10.9 | 4.4 | .
Cc1ccc(C)c(N(CC(=O)N2CCCC2)S(C)(=O)=O)c1 | -8.1 | -7.7 | 10.1 | 0.9 | -9.9 | -1.8 | .
CC(Sc1nc2ccccc2c(=O)n1CCCN1CCOCC1)C(=O)N1CCc2ccccc21 (stereo not drawn) | . | . | 3.9 | . | . | . | .
COc1ccc2cc3c(N)nn(C(=O)Cc4ccc(Cl)cc4)c3nc2c1 | -22.8 | 26.5 | -8.3 | 73.3* | 10.0 | 1.1 | 59.5* | FLuc counter=47.8*
CCc1cc(C)cc(OCCNC(=O)c2cncc(Br)c2)c1 | -5.0 | 4.4 | -5.9 | 58.5* | 1.5 | -8.9 | 29.2
C[C@H](CO)N1C[C@H](C)[C@@H](CN(C)S(=O)(=O)c2cccs2)Oc2ccc(NC(=O)Nc3ccc(C(F)(F)F)cc3)cc2C1=O | 14.4 | -3.4 | -23.6 | 67.9* | 60.9 | 5.6 | -2.4
COc1cccc(/C=C2\SC(=S)N(CCCC(=O)Nc3cc(C)on3)C2=O)c1 | 23.8 | 11.8 | -10.8 | 51.9* | 3.8 | 4.4 | 57.9* | FLuc counter=70.0*
Cn1nc(C(=O)NC2CCCN(Cc3ccccc3F)C2)c2ccccc2c1=O (stereo not drawn) | -31.4 | 3.7 | 19.5 | -15.1 | 1.7 | 13.3 | .
CCOC(=O)COc1cc(=O)n(CC)c2ccccc12 | 25.7 | -0.1 | -5.0 | 18.3 | -0.9 | -4.5 | .
O=C(Nc1nc2c(s1)CCCC2)c1ccc(N2C(=O)CCC2=O)cc1 | -62.9 | 0.2 | -29.4 | 22.0 | . | . | .
Cc1cc(Sc2ncnc(N)c2[N+](=O)[O-])ncn1 | -10.5 | 4.5 | 0.4 | 93.1* | 37.0 | -40.8 | -0.8
COC(=O)C1=C(C)Nc2nc3ccccc3n2C1c1cc(OC)c(OC)c(OC)c1 (stereo not drawn) | 25.1 | -10.0 | 26.3 | 51.6* | 0.1 | -0.4 | 45.5* | FLuc counter=95.8*
O=C1/C(=C\c2ccccc2)CCc2c1[nH]c1ccccc21 | -217.6 | 11.9 | -80.8 | -70.5 | 3.5 | 3.0 | .
SMILES | 697 NFkB inh | Jurkat NFkB inh | Gli-Sufu block | Mdm2-MdmX inh | CSC inhib | Beta apoptosis | Mdm2-MdmX conf | others
CC(=O)Nc1nc(C)c(-c2csc(Nc3ccc(O)cc3)n2)s1 | -20.1 | 0.8 | 28.6 | 66.2* | . | 22.7 | 68.5* | FLuc counter=43.5*
COc1ccc(NC(=O)CN2CCN(C3c4ccccc4-c4ccccc43)CC2)c(OC)c1 | -24.9 | 2.6 | 2.7 | 94.4* | 26.9 | 9.9 | 20.7
Cc1cc(C)cc(N2C(=O)CC(c3ccccc3)CC2=O)c1 | 6.4 | 0.3 | -7.7 | -3.1 | -4.1 | -3.8 | .
CCOC(=O)C1=C(COC(=O)c2ccc(Cl)nc2)NC(=O)NC1C (stereo not drawn) | . | . | -2.4 | . | . | . | .
Nc1nnnn1/N=C/c1cc(Cl)cc(Cl)c1OCc1ccc(Cl)cc1Cl | -9.9 | 6.6 | -6.2 | 80.9* | -1.3 | 20.7 | 11.1
CCc1ccc(/C=C/C(=O)c2cc(Br)ccc(=O)c2O)cc1 | -22.1 | 5.8 | 3.2 | 52.0* | 9.3 | -0.3 | 39.0 | FLuc counter=40.3*
CCOC(=O)C1CCN(S(=O)(=O)c2ccc3c(c2)N(C(C)=O)CC(C)S3)CC1 (stereo not drawn) | -13.4 | 22.1 | 49.9 | 21.2 | -5.0 | 0.1 | .
Cc1cc(NC(=O)c2cc(-c3cccs3)nc3ccccc23)no1 | -7.9 | 26.5 | -10.5 | 51.3* | 36.9 | 9.3 | 26.6
O=C(NC1CCCCC1)c1sc(=S)n2c1[nH]c(=O)c1ccccc12 | -28.1 | -19.4 | 2.3 | 70.5* | 54.8 | 2.3 | 21.2
Cc1ccc(C2(c3ccc(C)cc3)NC(=O)N(CC(N)=O)C2=O)cc1 | -9.9 | 12.8 | -9.8 | -10.3 | -6.3 | . | .
COc1cc(/C=C(\C#N)c2ccccn2)ccc1OCC(=O)Nc1ccc(Br)cc1 | 9.8 | 5.0 | 10.0 | 100.4* | ? | 2.8 | 94.0* | FLuc counter=20.0
Cc1cc(N)c2cc(NC(=O)/C=C/c3ccccc3Cl)ccc2n1 | -67.3 | 3.7 | 12.9 | 100.4* | 141.4* | 109.1* | 99.8* | FLuc counter=51.5*
Cc1cccc(N(C)S(=O)(=O)c2c[nH]c3ccc([N+](=O)[O-])cc23)c1 | 8.9 | -9.3 | 48.2 | 25.9 | . | . | .
COc1cc(/C=C2\SC(N)=NC2=O)ccc1O | -7.7 | 6.3 | -26.1 | 59.9* | . | . | 52.3* | FLuc counter=57.1*
CCN(CC)CCN(C(=O)CCS(=O)(=O)c1ccccc1)c1nc2cc(OC)c(OC)cc2s1 | 16.3 | -21.1 | -2.5 | 22.2 | -3.2 | -27.0 | .
CSc1ccc(/C=C/c2ccc3cccc(O)c3n2)cc1 | -193.6 | -76.9 | 6.3 | -40.4 | 60.6 | 15.7 | .
